Experimental data: the supplement of paper PMC10849652
The full data set covers some 8,800 targets. This sample favours those with a hit. About 0.5% of all pairs of compound and target were hits.

Experiments:
Experiment in all cases: log2 fold change, soluble protein after heating vs DMSO (PISA); higher = thermal stabilisation; K562 lysate, 10 uM; active = over 0.2 and 3.5 SD of the protein, either way, in both replicates (recomputed)
alvocidib = compound: CN1CC[C@H](c2c(O)cc(O)c3c(=O)cc(-c4ccccc4Cl)oc23)[C@H](O)C1 [alvocidib]
Procedure, shortened: (§1)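 Dounce homogenisation of K562 pellets in PBS pH 7.4 with 1 mM MgCl2 produced a crude extract, used at 1 mg/mL protein. Exposure to 10 μM compound lasted 30 min, and aliquots were then heated for 3 min across 48°C-58°C, pooled and brought to 0.5% NP-40 at 4°C. The supernatant after 21,000xg for 90 min was quantified by TMTpro 16plex LC-MS/MS with channel sums equalised. Duplicate values are given as log-two fold change in thermal stability relative to solvent controls.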

Tubastatin A = compound: CN1CCc2c(c3ccccc3n2Cc2ccc(C(=O)NO)cc2)C1 [Tubastatin A]
Procedure, shortened: as §1

[1] = compound: CNC(=O)C1=CC=CC=C1NC2=NC(=NC=C2Cl)NC3=C(C=C(C=C3)N4CCOCC4)OC
Procedure, shortened: as §1

defactinib = compound: CNC(=O)c1ccc(Nc2ncc(C(F)(F)F)c(NCc3nccnc3N(C)S(C)(=O)=O)n2)cc1 [defactinib]
Procedure, shortened: as §1

[2] = compound: CNc1nc(-c2ccc3c(N)n[nH]c3c2)cc(N2C[C@@H](C(=O)NC3CCCCC3)CC[C@H]2C)n1
Procedure, shortened: as §1

encorafenib = compound: COC(=O)N[C@@H](C)CNc1nccc(-c2cn(C(C)C)nc2-c2cc(Cl)cc(NS(C)(=O)=O)c2F)n1 [encorafenib]
Procedure, shortened: as §1

[3] = compound: COC(=O)[C@H](CCSC)NC(=O)C1=C(C=C(C=C1)NC[C@H](CS)N)C2=CC=CC=C2
Procedure, shortened: as §1

alisertib = compound: COc1cc(Nc2ncc3c(n2)-c2ccc(Cl)cc2C(c2c(F)cccc2OC)=NC3)ccc1C(=O)O [alisertib]
Procedure, shortened: as §1

[4] = compound: COc1cc2nc(-c3cc(F)ccc3O)nc(N[C@@H]3CNC[C@H]3C(C)(C)O)c2cc1OC
Procedure, shortened: as §1

gefitinib = compound: COc1cc2ncnc(Nc3ccc(F)c(Cl)c3)c2cc1OCCCN1CCOCC1 [gefitinib]
Procedure, shortened: as §1

lapatinib = compound: CS(=O)(=O)CCNCc1ccc(-c2ccc3ncnc(Nc4ccc(OCc5cccc(F)c5)c(Cl)c4)c3c2)o1 [lapatinib]
Procedure, shortened: as §1

pictilisib = compound: CS(=O)(=O)N1CCN(Cc2cc3nc(-c4cccc5[nH]ncc45)nc(N4CCOCC4)c3s2)CC1 [pictilisib]
Procedure, shortened: as §1

crizotinib = compound: C[C@@H](Oc1cc(-c2cnn(C3CCNCC3)c2)cnc1N)c1c(Cl)ccc(F)c1Cl [crizotinib]
Procedure, shortened: as §1

[5] = compound: C[C@H](C1=CC=C(C=C1)C(=O)NC2=C3C=CNC3=NC=C2)N
Procedure, shortened: as §1

duvelisib = compound: C[C@H](Nc1ncnc2nc[nH]c12)c1cc2cccc(Cl)c2c(=O)n1-c1ccccc1 [duvelisib]
Procedure, shortened: as §1

gandotinib = compound: Cc1cc(Nc2cc(CN3CCOCC3)c3nc(C)c(Cc4ccc(Cl)cc4F)n3n2)n[nH]1 [gandotinib]
Procedure, shortened: as §1

tozasertib = compound: Cc1cc(Nc2cc(N3CCN(C)CC3)nc(Sc3ccc(NC(=O)C4CC4)cc3)n2)n[nH]1 [tozasertib]
Procedure, shortened: as §1

doramapimod = compound: Cc1ccc(-n2nc(C(C)(C)C)cc2NC(=O)Nc2ccc(OCCN3CCOCC3)c3ccccc23)cc1 [doramapimod]
Procedure, shortened: as §1

bafetinib = compound: Cc1ccc(NC(=O)c2ccc(CN3CC[C@H](N(C)C)C3)c(C(F)(F)F)c2)cc1Nc1nccc(-c2cncnc2)n1 [bafetinib]
Procedure, shortened: as §1

[6] = compound: Cc1cccc(CC(=O)N2CCc3c2ccc(-c2cn(C)c4ncnc(N)c24)c3F)n1
Procedure, shortened: as §1

Measured: log2 fold change

RNF113A (UniProt O15541)
UniProt O15541, sequence (O15541 whole entry, looked up): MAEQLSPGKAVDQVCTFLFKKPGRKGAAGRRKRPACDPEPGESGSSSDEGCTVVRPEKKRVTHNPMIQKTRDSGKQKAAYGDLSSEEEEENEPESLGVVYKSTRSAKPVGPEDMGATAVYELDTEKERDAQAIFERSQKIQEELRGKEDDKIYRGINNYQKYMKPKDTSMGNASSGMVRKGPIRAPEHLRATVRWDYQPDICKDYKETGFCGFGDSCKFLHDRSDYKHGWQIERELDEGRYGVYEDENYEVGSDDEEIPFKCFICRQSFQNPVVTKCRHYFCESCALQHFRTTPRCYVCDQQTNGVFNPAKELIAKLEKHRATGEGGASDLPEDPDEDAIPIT
inactive: alvocidib -0.062 | Tubastatin A 0.05 | [1] 0.014 | defactinib -0.013 | [2] 0.022 | encorafenib -0.019 | [3] -0.017 | alisertib -0.015 | [4] 0.015 | gefitinib 0.004 | lapatinib 0.012 | pictilisib 0.021 | crizotinib 0.024 | [5] -0.072 | duvelisib -0.009 | gandotinib 0.068 | tozasertib 0.002 | doramapimod 0.016 | bafetinib 0 | [6] 0.034

RALGAPB (UniProt Q86X10)
UniProt Q86X10, sequence (Q86X10 whole entry, looked up): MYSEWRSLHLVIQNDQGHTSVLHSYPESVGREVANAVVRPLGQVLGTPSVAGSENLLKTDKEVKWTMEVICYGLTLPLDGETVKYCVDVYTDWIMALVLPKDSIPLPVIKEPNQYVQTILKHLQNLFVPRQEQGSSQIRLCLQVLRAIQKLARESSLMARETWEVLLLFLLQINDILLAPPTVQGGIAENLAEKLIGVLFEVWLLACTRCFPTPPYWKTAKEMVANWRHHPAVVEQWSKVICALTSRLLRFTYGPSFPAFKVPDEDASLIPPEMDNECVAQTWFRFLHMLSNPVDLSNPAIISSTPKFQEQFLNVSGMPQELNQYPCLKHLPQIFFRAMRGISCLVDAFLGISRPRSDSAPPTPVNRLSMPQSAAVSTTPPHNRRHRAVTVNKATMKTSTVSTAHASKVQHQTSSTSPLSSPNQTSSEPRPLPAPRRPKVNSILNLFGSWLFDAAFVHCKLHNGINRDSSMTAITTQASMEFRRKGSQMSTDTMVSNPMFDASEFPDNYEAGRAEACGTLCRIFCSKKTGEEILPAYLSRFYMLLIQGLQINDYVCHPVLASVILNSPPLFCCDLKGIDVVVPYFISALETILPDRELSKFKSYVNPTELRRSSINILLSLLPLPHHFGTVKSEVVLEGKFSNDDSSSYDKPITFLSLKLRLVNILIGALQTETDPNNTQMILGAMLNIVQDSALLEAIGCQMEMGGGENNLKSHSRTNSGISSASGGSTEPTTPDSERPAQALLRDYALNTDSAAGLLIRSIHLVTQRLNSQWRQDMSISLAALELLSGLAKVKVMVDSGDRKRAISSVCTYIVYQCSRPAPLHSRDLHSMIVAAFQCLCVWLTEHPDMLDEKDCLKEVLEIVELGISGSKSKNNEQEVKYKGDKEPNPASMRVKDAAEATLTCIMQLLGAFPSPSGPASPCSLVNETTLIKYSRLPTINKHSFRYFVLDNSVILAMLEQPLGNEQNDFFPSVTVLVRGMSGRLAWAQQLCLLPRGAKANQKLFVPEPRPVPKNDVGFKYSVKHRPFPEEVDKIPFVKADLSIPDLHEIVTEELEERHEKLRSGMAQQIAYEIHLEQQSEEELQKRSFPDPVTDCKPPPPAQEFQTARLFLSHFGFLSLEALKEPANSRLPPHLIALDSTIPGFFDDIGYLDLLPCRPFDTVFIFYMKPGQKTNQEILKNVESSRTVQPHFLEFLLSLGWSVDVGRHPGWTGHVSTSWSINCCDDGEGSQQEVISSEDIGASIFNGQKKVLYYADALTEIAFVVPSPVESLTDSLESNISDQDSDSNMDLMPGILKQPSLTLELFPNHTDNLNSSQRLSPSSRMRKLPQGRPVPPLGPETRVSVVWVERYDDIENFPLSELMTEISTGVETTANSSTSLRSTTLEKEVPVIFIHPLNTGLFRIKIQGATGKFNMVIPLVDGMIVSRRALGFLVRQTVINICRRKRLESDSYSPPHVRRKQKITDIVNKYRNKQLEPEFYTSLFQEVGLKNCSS
inactive: alvocidib 0.02 | Tubastatin A -0.056 | [1] -0.069 | defactinib 0.026 | [2] 0.012 | encorafenib 0.044 | [3] 0.015 | alisertib 0 | [4] 0.032 | gefitinib -0.007 | lapatinib 0.021 | pictilisib -0.062 | crizotinib -0.088 | [5] -0.09 | duvelisib 0.103 | gandotinib -0.06 | tozasertib 0.062 | doramapimod 0.046 | bafetinib -0.043 | [6] 0.103

SCAF1 (UniProt Q9H7N4)
inactive: alvocidib 0.054 | Tubastatin A 0.034 | [1] -0.051 | defactinib 0.046 | [2] 0.051 | encorafenib -0.028 | [3] -0.066 | alisertib 0.128 | [4] -0.02 | gefitinib 0.129 | lapatinib -0.06 | pictilisib -0.107 | crizotinib -0.011 | [5] 0.017 | duvelisib -0.337 | gandotinib -0.074 | tozasertib -0.023 | doramapimod 0.052 | bafetinib -0.27 | [6] -0.096

SEC62 (UniProt Q99442)
UniProt Q99442, sequence (Q99442 whole entry, looked up): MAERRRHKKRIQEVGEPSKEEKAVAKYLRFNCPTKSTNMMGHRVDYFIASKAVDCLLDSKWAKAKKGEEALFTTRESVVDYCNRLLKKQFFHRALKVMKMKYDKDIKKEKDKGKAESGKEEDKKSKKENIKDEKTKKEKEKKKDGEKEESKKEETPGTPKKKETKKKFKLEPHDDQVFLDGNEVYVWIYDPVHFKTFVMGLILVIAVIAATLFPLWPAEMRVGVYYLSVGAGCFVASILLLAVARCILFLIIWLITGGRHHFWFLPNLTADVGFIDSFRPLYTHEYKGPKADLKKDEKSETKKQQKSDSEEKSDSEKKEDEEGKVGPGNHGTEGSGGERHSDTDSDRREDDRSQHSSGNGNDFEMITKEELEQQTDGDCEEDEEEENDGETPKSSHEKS
inactive: alvocidib 0.046 | Tubastatin A 0.07 | [1] 0.019 | defactinib 0.02 | [2] 0.045 | encorafenib -0.012 | [3] -0.084 | alisertib -0.003 | [4] -0.028 | gefitinib 0.004 | lapatinib 0.028 | pictilisib -0.029 | crizotinib 0.011 | [5] 0.231 | duvelisib 0 | gandotinib -0.07 | tozasertib -0.024 | doramapimod 0.002 | bafetinib 0.029 | [6] -0.072

RALA (UniProt P11233)
UniProt P11233, sequence (P11233 whole entry, looked up): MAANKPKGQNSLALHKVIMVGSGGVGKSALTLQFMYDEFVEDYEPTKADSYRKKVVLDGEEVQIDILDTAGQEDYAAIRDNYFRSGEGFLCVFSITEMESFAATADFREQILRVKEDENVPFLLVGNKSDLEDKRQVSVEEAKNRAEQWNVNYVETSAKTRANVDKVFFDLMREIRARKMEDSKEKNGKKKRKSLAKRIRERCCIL
active: [5] -0.3 | [6] 0.217
inactive: alvocidib -0.164 | Tubastatin A 0.044 | [1] 0.016 | defactinib -0.057 | [2] 0.056 | encorafenib 0.03 | [3] -0.102 | alisertib 0.009 | [4] 0.01 | gefitinib 0.023 | lapatinib -0.017 | pictilisib -0.022 | crizotinib 0.012 | duvelisib 0 | gandotinib 0.158 | tozasertib -0.009 | doramapimod 0.014 | bafetinib 0.029

SEC24D isoform 2 (UniProt O94855)
UniProt O94855, sequence (O94855 whole entry, looked up): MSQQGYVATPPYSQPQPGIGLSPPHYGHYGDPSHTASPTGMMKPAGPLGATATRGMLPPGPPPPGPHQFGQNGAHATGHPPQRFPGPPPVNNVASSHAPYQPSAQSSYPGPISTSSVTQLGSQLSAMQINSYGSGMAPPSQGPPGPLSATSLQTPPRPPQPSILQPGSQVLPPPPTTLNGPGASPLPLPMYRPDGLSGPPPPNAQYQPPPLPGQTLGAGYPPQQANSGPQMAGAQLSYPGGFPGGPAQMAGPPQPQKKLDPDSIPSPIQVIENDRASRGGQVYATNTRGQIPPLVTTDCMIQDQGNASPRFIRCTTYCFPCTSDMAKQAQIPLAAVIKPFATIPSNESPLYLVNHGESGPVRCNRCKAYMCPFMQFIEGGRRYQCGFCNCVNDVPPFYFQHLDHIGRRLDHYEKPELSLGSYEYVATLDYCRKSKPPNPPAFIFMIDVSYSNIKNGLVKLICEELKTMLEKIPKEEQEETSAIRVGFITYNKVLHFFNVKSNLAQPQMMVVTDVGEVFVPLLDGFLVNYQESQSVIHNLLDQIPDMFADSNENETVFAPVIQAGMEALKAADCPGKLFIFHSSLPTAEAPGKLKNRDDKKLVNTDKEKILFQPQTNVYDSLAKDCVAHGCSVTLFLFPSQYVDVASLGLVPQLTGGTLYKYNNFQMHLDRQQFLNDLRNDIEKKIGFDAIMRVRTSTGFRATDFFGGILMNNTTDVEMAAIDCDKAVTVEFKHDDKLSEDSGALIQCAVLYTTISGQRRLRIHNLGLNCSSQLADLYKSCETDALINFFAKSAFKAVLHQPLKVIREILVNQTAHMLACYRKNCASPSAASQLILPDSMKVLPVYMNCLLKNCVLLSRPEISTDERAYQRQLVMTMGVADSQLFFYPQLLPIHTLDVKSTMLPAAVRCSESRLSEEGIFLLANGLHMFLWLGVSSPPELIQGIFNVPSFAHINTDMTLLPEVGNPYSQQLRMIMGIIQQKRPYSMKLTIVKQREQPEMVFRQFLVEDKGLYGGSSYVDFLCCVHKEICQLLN
inactive: alvocidib -0.012 | Tubastatin A -0.018 | [1] 0.002 | defactinib 0.012 | [2] -0.008 | encorafenib 0.029 | [3] -0.163 | alisertib 0.005 | [4] 0.006 | gefitinib 0.006 | lapatinib 0.016 | pictilisib -0.03 | crizotinib 0 | [5] 0.031 | duvelisib 0.017 | gandotinib -0.02 | tozasertib 0.005 | doramapimod 0 | bafetinib -0.026 | [6] -0.019

R3HCC1 (UniProt Q9Y3T6)
UniProt Q9Y3T6, sequence (Q9Y3T6 whole entry, looked up, one chain of several): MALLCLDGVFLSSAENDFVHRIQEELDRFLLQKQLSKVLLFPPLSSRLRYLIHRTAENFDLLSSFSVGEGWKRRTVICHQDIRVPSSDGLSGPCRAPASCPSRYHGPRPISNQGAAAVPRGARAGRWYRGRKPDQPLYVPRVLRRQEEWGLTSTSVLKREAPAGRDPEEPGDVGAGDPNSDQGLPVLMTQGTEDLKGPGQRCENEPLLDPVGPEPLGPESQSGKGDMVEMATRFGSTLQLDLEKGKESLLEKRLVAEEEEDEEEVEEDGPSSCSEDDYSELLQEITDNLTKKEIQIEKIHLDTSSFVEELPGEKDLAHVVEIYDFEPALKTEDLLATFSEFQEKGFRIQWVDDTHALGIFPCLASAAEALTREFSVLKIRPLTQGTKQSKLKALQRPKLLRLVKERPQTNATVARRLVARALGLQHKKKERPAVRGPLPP
inactive: alvocidib -0.019 | Tubastatin A 0.023 | [1] 0.048 | defactinib 0.055 | [2] -0.018 | encorafenib -0.004 | [3] -0.04 | alisertib -0.002 | [4] 0.003 | gefitinib 0.008 | lapatinib -0.018 | pictilisib -0.049 | crizotinib 0 | [5] -0.034 | duvelisib 0 | gandotinib 0.089 | tozasertib 0.006 | doramapimod 0.044 | bafetinib 0.002 | [6] 0.08

RBM42 (UniProt Q9BTD8)
UniProt Q9BTD8, sequence (Q9BTD8 whole entry, looked up): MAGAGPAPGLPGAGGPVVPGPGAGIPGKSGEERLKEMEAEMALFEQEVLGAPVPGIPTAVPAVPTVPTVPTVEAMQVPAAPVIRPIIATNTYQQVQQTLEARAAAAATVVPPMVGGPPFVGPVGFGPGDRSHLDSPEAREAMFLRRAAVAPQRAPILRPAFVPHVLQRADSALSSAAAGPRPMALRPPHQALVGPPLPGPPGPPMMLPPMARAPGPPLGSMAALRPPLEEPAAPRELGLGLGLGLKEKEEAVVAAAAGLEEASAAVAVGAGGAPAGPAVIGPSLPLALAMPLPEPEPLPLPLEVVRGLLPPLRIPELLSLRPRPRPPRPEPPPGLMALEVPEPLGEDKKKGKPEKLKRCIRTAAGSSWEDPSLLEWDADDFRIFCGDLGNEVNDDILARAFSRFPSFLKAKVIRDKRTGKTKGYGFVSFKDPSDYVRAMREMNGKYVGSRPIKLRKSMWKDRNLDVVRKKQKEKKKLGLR
inactive: alvocidib -0.036 | Tubastatin A -0.022 | [1] 0.08 | defactinib 0.058 | [2] 0.077 | encorafenib 0.098 | alisertib 0.043 | [4] -0.062 | gefitinib -0.066 | lapatinib 0.05 | pictilisib 0.049 | crizotinib 0.01 | [5] 0.026 | duvelisib -0.032 | gandotinib 0.04 | tozasertib -0.001 | bafetinib 0.083 | [6] -0.01
active: [3] -0.28 | doramapimod 0.216
